Bioassay records: PubChem, National Center for Advancing Translational Sciences (NCATS)
Hits are enriched below; roughly 2.2% of the tested compounds scored in any of these assays.
TrxR1 substrate: is turned over as a substrate by rat TrxR1; AID 588456; actives 0.01% (n = 390,000); O89049; purified TrxR1 substrate turnover, NADPH consumption readout; Potency, µM (titrated, usually from 114 µM), inactives show at the top dose activity change, negative = substrate turnover; also: potency is read from the fitted curve at half-maximal effect; % is scaled to controls: 0 for no effect and ±100 for the full control effect; nearly all actives have a fitted effect of over 50% in size
Target sequence (O89049 whole entry, looked up): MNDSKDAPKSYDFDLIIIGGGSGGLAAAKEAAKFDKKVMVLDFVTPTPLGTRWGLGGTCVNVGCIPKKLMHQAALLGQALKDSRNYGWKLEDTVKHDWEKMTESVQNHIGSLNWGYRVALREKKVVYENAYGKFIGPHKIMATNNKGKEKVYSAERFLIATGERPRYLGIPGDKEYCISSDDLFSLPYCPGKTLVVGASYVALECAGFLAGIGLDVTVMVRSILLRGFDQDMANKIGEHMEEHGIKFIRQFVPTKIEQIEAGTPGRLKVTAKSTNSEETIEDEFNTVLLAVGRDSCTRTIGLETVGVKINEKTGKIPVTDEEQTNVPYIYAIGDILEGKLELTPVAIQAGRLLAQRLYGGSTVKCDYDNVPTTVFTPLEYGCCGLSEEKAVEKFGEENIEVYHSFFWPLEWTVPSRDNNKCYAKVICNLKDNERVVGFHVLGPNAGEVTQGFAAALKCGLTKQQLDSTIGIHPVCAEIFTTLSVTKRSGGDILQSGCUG
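Rat TrxR1, dispensed at 90 nM, was prereduced with 400 uM NADPH (final) for 5 min at ~22 deg C, then incubated with compound 15 min before 400 uM selenite. A first-read NADPH fluorescence drop versus no-compound background flagged substrates.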
BRCA1 expr up: increases BRCA1 expression; AID 624202; MCF7-BRCA1-FFLuc reporter, luminescence, 48 h; response scale: scaled: vehicle 0%, 10 µM genistein 100%; actives 1.1% (n = 380,000); Potency, µM (titrated, usually from 46.1 µM), inactives show at the top dose activation, most hits filed as activators; also: potency is read from the fitted curve at half-maximal effect; nearly all actives have a fitted effect of over 80% in size
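MCF7-BRCA1-FFLuc, 2000 cells/well; 2 h attach, 37 °C/5% CO2; compound 48 h; luciferase substrate 15 min; luminescence end-point. Norm. to genistein 10 microM max activation and DMSO; concentration-response curves fitted.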
mIDH1 inhibitor: blocks human mutant IDH1 R132H enzyme; actives 0.093% (n = 390,000); O75874; IDH1-R132H enzyme, NADPH consumption, diaphorase/resazurin fluorescence; Potency, µM (highest dose often 76.6 µM), for the others: top-dose activity change, negative = inhibition, usual class: inhibitors; also: potency is read from the fitted curve at half-maximal effect; % is scaled to controls: 0 for no effect and ±100 for the full control effect; nearly all actives have a fitted effect of over 65% in size
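IDH1-R132H (0.5 ug/mL dispensed) in pH 7.5 Tris buffer was preincubated 30 min with compound, then given a substrate mix of 0.016 mM NADPH and 2 mM alpha-KG for 80 min at room temperature; remaining NADPH was read by diaphorase/resazurin fluorescence.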
IL-2 act: activators of IL-2; activation, % (series mostly up to about 46 µM); IL-2 activation reporter assay, cell-based qHTS; stimulated with anti-CD3/CD4/CD28 beads; in transgenic mouse T cells; actives 0.065% (n = 360,000); AID 652025; in the data active = activation above about 50%; inconclusive = mostly about 30% to 49%; also: 0% is about no effect
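Unstimulated transgenic mouse T cells preincubated 60 min with compound, then stimulated with anti-CD3/anti-CD4-coated beads plus anti-CD28 for 18 h at 37 degrees C. IL-2 response read as EGFP and DsRed fluorescence by plate cytometry.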
Giardia kill: Giardia lamblia killing. activity change, % at 7.66 µM, hits read low. AID 540267. actives 0.15% (n = 340,000). Giardia lamblia trophozoite viability; in the data active = activity change below about -80%; inconclusive = between about -30% and that limit;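 also: parasites exposed to compound for two days anaerobically before the ATP read; % is scaled to controls: 0 for no effect and ±100 for the full control effect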
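Trophozoites 100 cells/well + cpd; 48 hrs, 37 deg C, anaerobic. ATPLite 1-Step added, 15-30 min RT, luminescence read (ATP-based viability).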
TrxR1 inh: rat TrxR1 inhibition. O89049. recombinant rTrxR1, NADPH fluorescence consumption, selenite substrate. Potency, µM (top dose mostly 114 µM), for the others: top-dose activity change, negative = inhibition, usual class: inhibitors. actives 1% (n = 390,000); also: potency is read from the fitted curve at half-maximal effect; % is scaled to controls: 0 for no effect and ±100 for the full control effect; nearly all actives have a fitted effect of over 65% in size
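Rat TrxR1 (90 nM in the dispensed reagent) was pre-reduced with 400 uM NADPH for 5 min at room temperature, then incubated with compound for 15 min. After 400 uM selenite was added, NADPH fluorescence (Ex 340/Em 450 nm) was followed for 8 min.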
An asterisk follows results filed as active; i = inactive; u = inconclusive; x = not tested or not shown; [ ] = another dose, or the depositor's remark. Unless noted, calls follow the shape of the dose curve; as a rule, active = well fitted curve in the direction sought with a large enough effect; inconclusive = small, poorly fitted or top-dose-only effect, or another doubt; inactive = no such curve, though single readings can be large; an effect the other way counts as inactive or inconclusive.

SMILES | TrxR1 substrate | BRCA1 expr up | mIDH1 inhibitor | IL-2 act | Giardia kill | TrxR1 inh
COC(=O)C1=NN(c2ccc(OC)cc2)C2C(=O)N(c3ccccc3OC)C(=O)C12 (stereo not given) | 3%[57.1 µM] | -15% | 0% | 0 | 6 | -1%
Cc1ccc(NC(=O)c2cc(NC(=O)c3ccco3)ccc2N2CCOCC2)cc1 | 3% | -39% | -2% | -1 | -2 | -3%
Cc1ccc(-c2cc3ccccc3nc2N)cc1 | 57% | 10µM* | 11% | 0 | -10 | 5%
CCn1c(C)nc2cc(-c3nc4n(n3)Cc3ccccc3-4)ccc21 | 37% | u | 7% | 0 | -105* | 2%
Cc1cc(C)c2c(N)c(C(=O)NN)sc2n1 | 5% | 29% | -1% | 1 | 10 | 3%
O=[N+]([O-])c1ccccc1S(=O)(=O)NCc1ccco1 | -1% | 2% | 3% | 0 | -3 | 1%
Cc1cc(=O)oc2c(CN3CCOCC3)c(O)ccc12 | i | -14% | -7% | -2 | -12 | 56µM*
Cc1c(C(=S)Nc2ccccc2)cnn1-c1ccc([N+](=O)[O-])cc1 | -5% | -30% | 2% | 1 | -1 | -18%
COc1ccc(-c2cc(OC(=O)c3cccc(C)c3)c3c(C)oc(C)c3c(=O)c2)cc1 | 3% | x | -3% | x | x | u
O=S(=O)(O)c1ccc2c(N=Nc3ccc(S(=O)(=O)O)c4ccccc34)c(O)c(S(=O)(=O)O)cc2c1 | 34% | -18% | x | x | x | 71µM*
O=C(NC1CCCCC1)C(=O)c1c[nH]c2ccccc12 | 8%[57.1 µM] | 13µM* | 6% | 2 | -23 | 17%[57.1 µM]
Cc1csc(SCC(=O)Nc2nccs2)n1 | -2% | -5% | 2% | 5 | 5 | 11%
O=C(c1ccco1)N1CCN(C(=O)c2cc(-c3ccncc3)nc3ccc(Br)cc23)CC1 | 5% | -5% | 4% | 4 | 0 | -60%
O=C(Cc1ccccc1)c1ccc(O)cc1 | 9%[57.1 µM] | 11µM* | -11% | 0 | -2 | 17%[57.1 µM]
O=c1c(=Nc2ccccc2O)c(=O)c2ccccc12 | 2%[57.1 µM] | 11µM* | -1% | 1 | 5 | 19%[57.1 µM]
Cc1ccc(-n2nc(CO)c(C(=O)NC(C)CCCc3ccccc3)n2)cc1 (stereo not given) | 5% | x | 0% | x | x | 24%
Cc1ccc(-n2nc(CO)c(C(=O)NCCC(C)C)n2)cc1C | 17% | x | -14% | x | x | -5%
C/C(=N\O)c1ccc2c3c([nH]c2c1)CCCC3 | 4%[57.1 µM] | 10µM* | 9% | 0 | 5 | 19%[57.1 µM]
CCOc1cc(C(=O)Nc2ccc3nc(Nc4cccc(Cl)c4)cc(C)c3c2)cc(OCC)c1OCC | 7% | -3% | -3% | x | x | 2%
c1csc(-c2nc3ccccc3s2)c1 | 30% | 7.9µM* | 11% | 0 | 17 | 16%
Nc1ccc2nc(-c3ccccn3)[nH]c2c1 | 6%[57.1 µM] | 11µM* | 8% | 1 | -8 | 3%[57.1 µM]
CCOc1ccccc1N(C)C(=O)CCS(=O)(=O)c1ccc2c(c1)NC(=O)C(C)S2 (stereo not given) | -4% | -8% | 7% | 2 | 34 | 71µM*
Cc1ccc(SCc2nc(-c3ccccc3)no2)cc1 | 10%[57.1 µM] | 79% | 0% | 1 | -1 | 26%[57.1 µM]
CCNc1oc(COc2cccc(C)c2)nc1C#N | 2% | 11µM* | 6% | 0 | -14 | -4%
COc1ccc(CCNC(=O)c2cccs2)cc1 | -1% | 10µM* | -4% | -1 | -13 | 10%
SMILES | TrxR1 substrate | BRCA1 expr up | mIDH1 inhibitor | IL-2 act | Giardia kill | TrxR1 inh
CCN1C(C(=O)c2ccccc2)=C(OC(=O)C(C)C)c2ccccc2S1(=O)=O | -4% | x | 14% | x | x | 15%
O=C(NCc1ccccn1)Nc1ccc(Br)cc1Cl | -1% | 11µM* | 2% | 1 | 5 | 5%
Cc1cc(N/N=C/c2ccccc2O)nc(-c2ccccc2O)n1 | -7% | -49% | 3% | -2 | -14 | 9%[57.1 µM]
CCN1CCC(O)(/C=C/c2ccc(C(C)C)cc2)C(C(=O)/C=C/c2ccc(C(C)C)cc2)C1 (stereo not given) | -14% | -85% | -14% | -1 | -11 | 7.9µM*
CCOc1ccc(N(CC(=O)NCc2ccc(C)cc2)S(=O)(=O)c2c(C)noc2C)cc1 | 3% | -1% | -3% | x | x | 18%
CC1=Nn2c(nc3sc4c(c3c2=O)CCCC4)SC1 | 3%[57.1 µM] | 7.1µM* | 6% | 0 | -3 | -4%[57.1 µM]
Cc1cccc(OCC(=O)Nc2ccc3nc(Nc4cccc(Cl)c4)cc(C)c3c2)c1 | 39% | -7% | 1% | x | x | 17%
OCC[n+]1ccc(/C=C/c2c[nH]c3ccccc23)cc1 | -10% | -29% | 3% | 94* | -8 | -8%
COc1ccc(CC(=O)NCc2ccc3c(c2)CCN3C(=O)c2ccc(Cl)cc2)cc1OC | 0%[57.1 µM] | x | 5% | x | x | 7%[57.1 µM]
Cc1c(NS(C)(=O)=O)cccc1-c1nc2ccccc2s1 | -7% | x | 8% | x | x | -4%
CCCc1nnc(NC(=O)Nc2ccccc2OC)s1 | -1% | 22µM* | 3% | -3 | -13 | 1%
CCCC(=O)N=C1SC2CS(=O)(=O)CC2N1c1ccc(-c2nc3ccc(C)cc3s2)cc1 (stereo not given) | 64% | 16µM* | -1% | 2 | -4 | 8%
COc1ccc(NC(=O)c2oc3ccccc3c2NC(=O)Cc2cccs2)c(OC)c1 | 85% | 3% | 9% | x | x | 93%
Cc1ccc(-c2nc(CS(=O)(=O)CC(=O)N3CC(C)CC(C)C3)c(C)o2)cc1 (stereo not given) | 0%[57.1 µM] | -3% | -13% | -3 | 6 | 4µM*
CC12CCC=CC1C(c1cccc(Br)c1)N(Cc1ccccc1)C2=O (stereo not given) | -7% | x | x | x | -4 | u
CN(C)c1ccc(/C=C/c2nnnn2-c2ccccc2)cc1 | -6% | 4µM* | 2% | 0 | -1 | -10%
Cn1cccc1/C=N/NC(=O)c1ccccn1 | -12% | 10µM* | -9% | -5 | 1 | 8%
O=C(NCCC1=CCCCC1)c1cnc2n(c1=O)CCS2 | -14% | 8.9µM* | 3% | 1 | 2 | 2%
CC1(C)CC(=O)C(=Cc2cn(-c3ccccc3)nc2-c2ccccc2)C(=O)C1 | -5% | 6% | -6% | -1 | -5 | u
Cc1cc(C)c(S(=O)(=O)NCCS(=O)(=O)N2CCN(c3ccccc3)CC2)c(C)c1 | 1%[57.1 µM] | x | 1% | x | x | 25%[57.1 µM]
O=C(NCCC1CCCC1)c1cccs1 | 2% | 11µM* | -2% | -1 | 17 | 40%
CC(C)(C)C(=O)Oc1ccc2cc(-c3ccc4ccccc4n3)c(=O)oc2c1 | 61% | 14µM* | -2% | 5 | -8 | 13%
Cc1nn(CCOc2ccccc2)c(=O)n1-c1ccc(F)cc1 | -5% | 13µM* | 0% | 1 | -9 | 6%
